“And” between values parts separate entries of the source, which are not always exact repeats. Identical values can stand only once. Inconclusive results are not listed. Some structures have more than one record in an assay (separate samples or runs), and their calls can disagree. The source made the active and inactive calls. Unless noted, calls follow the shape of the dose curve; as a rule, active = well fitted curve in the direction sought with a large enough effect in the repeat runs; inconclusive = weak or mixed curves; inactive = no such curve, though single readings can be large; an effect the other way counts as inactive or inconclusive.

A short description of assay [1]: qHTS assay to test for compound auto fluorescence at 535 nm (green) in HEK293 cells (AID 720680).
Assay [2] can be described thus: qHTS assay to test for compound auto fluorescence at 460 nm (blue) in HEK293 cell free culture (AID 720681). In outline: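 Test compounds were pinned into cell-free culture medium (DMEM with 10% FBS) and fluorescence was read directly at Ex/Em 405/460 nm. Signals were expressed as fluorescence equivalents of triamterene, with DMSO vehicle as control.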
Assay [3] in a line: qHTS assay to test for compound auto fluorescence at 535 nm (green) in HEK293 cell free culture (AID 720682). In outline: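 Measurement is a direct plate read of green fluorescence (485 nm in, 535 nm out) after compound addition to serum-supplemented DMEM lacking cells, with fluorescein used to express intensities.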
For orientation: In qHTS, concentration-response curves come from the screen itself.

Assay [4] can be described thus: qHTS assay to test for compound auto fluorescence at 590 nm (red) in HEK293 cell free culture (AID 720683). In outline:
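Tox21 10K library compounds were pinned into cell-free DMEM with 10% FBS and fluorescence was read at excitation 540 nm. Activity is expressed as Rose Bengal sodium equivalency.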

Assay [5] can be described thus: qHTS assay to test for compound auto fluorescence at 590 nm (red) in HepG2 cell free culture (AID 720684). In outline:
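Ex 540 / Em 590 nm read of compound in cell-free MEM (10% FBS). Rose Bengal sodium reference.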

A short description of assay [6]: qHTS assay to test for compound auto fluorescence at 460 nm (blue) in HepG2 cell free culture (AID 720685). In outline: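 Cell-free plates of MEM plus 10% FBS received 23 nL compound or DMSO vehicle; blue-channel (405/460 nm) intensity scored against triamterene as reference fluorophore.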
The nature of assay [7]: qHTS assay to test for compound auto fluorescence at 535 nm (green) in HepG2 cell free culture (AID 720686).
The nature of assay [8]: qHTS assay to test for compound auto fluorescence at 460 nm (blue) in HepG2 cells (AID 720687). In outline:
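Cells (2,000/well in MEM with 10% FBS) attached overnight at 37 C, then were exposed to compound or DMSO for 1 hr at 37 C, 5% CO2. Fluorescence read at Ex/Em 405/460 nm, expressed as triamterene-equivalent signal.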

In assay [9] the target is Glucocorticoid receptor (Homo sapiens) (UniProt P04150). Description: qHTS assay to identify small molecule agonists of the glucocorticoid receptor (GR) signaling pathway (AID 720691; active = well fitted activation curve with a large enough effect in the signal ratio in the repeat runs, not every such curve was filed as active; the % refers to the signal ratio). In outline: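 Compounds in DMSO, alongside positive controls, were added to GR-bla HeLa reporter cells and incubated 18 h at 37 C; GRE-driven beta-lactamase was detected by fluorescence after 2 h with FRET substrate at room temperature.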

The target is the same in assay [10]. Description: qHTS assay to identify small molecule antagonists of the glucocorticoid receptor (GR) signaling pathway (AID 720692; active = well fitted inhibition curve with a large enough effect in the signal ratio in the repeat runs, not every such curve was filed as active; the % refers to the signal ratio). In outline:
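In a 1536-well cell format, compounds were added 4 h after seeding GR-bla HeLa cells, together with dexamethasone at 5 nM final; reporter activity was measured by FRET-substrate fluorescence following 18 h at 37 C.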

A short description of assay [11]: qHTS assay to identify small molecule antagonists of the glucocorticoid receptor (GR) signaling pathway - cell viability counter screen (AID 720693). Also: nearly all actives have a fitted effect of over 55% in size.
Assay [12] can be described thus: qHTS assay for identifying genotoxic compounds that show differential cytotoxicity against isogenic chicken DT40 cell lines with known DNA damage response pathways - wild type cell line (AID 743012). Also: nearly all actives have a fitted effect of over 60% in size. In outline:
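Viability of DNA repair-proficient chicken DT40 cells was assessed by CellTiter-Glo luminescence following 40 h compound exposure at 37 C/5% CO2.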

Assay [13] is described as follows: qHTS assay for identifying genotoxic compounds that show differential cytotoxicity against isogenic chicken DT40 cell lines with known DNA damage response pathways - Rev3 mutant cell line (AID 743014). Also: nearly all actives have a fitted effect of over 55% in size.
Assay [14] can be described thus: qHTS assay for identifying genotoxic compounds that show differential cytotoxicity against isogenic chicken DT40 cell lines with known DNA damage response pathways - Rad54/Ku70 mutant cell line (AID 743015). Also: nearly all actives have a fitted effect of over 60% in size. Also: potency is read from the fitted curve at half-maximal effect.
Assay [15] can be described thus: qHTS assay to identify small molecule antagonists of the androgen receptor (AR) signaling pathway - cell viability counter screen (AID 743033; also: nearly all actives have a fitted effect of over 45% in size).
Assay [16] addresses Androgen receptor (Homo sapiens) (UniProt P10275). The assay is described as follows: qHTS assay to identify small molecule antagonists of the androgen receptor (AR) signaling pathway (AID 743035; active = well fitted inhibition curve with a large enough effect in the signal ratio in the repeat runs, not every such curve was filed as active; the % refers to the signal ratio). In outline:
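Reporter HEK293 cells were exposed to compounds and R1881 overnight (16 h, 37C); beta-lactamase activity was then quantified by FRET fluorescence.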

Assay [17] has the same target. Description: qHTS assay to identify small molecule agonists of the androgen receptor (AR) signaling pathway (AID 743036; active = well fitted activation curve with a large enough effect in the signal ratio in the repeat runs, with a control signal flat, not every such curve was filed as active; the % refers to the signal ratio). In outline: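 Beta-lactamase under UAS control, stably integrated in HEK293 GripTite cells, reports receptor activation. After 16 h compound treatment, cells received FRET substrate for 2 h at room temperature before fluorescence reading.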
The target is the same in assay [18]. The assay is described as follows: qHTS assay to identify small molecule agonists of the androgen receptor (AR) signaling pathway using the MDA cell line (AID 743040; also: nearly all actives have a fitted effect of over 20% in size). In outline:
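Cell-based luciferase reporter: MDA-kb2, MMTV promoter (AR + GR response elements). 16 h compound exposure at 37C; ONE-Glo, 30 min RT, luminescence.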

A short description of assay [19]: qHTS assay to identify small molecule antagonists of the androgen receptor (AR) signaling pathway using the MDA cell line - cell viability counter screen (AID 743041; also: nearly all actives have a fitted effect of over 45% in size). In outline:
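In this qHTS counter assay, fluorescence intensity after CellTiter-Fluor addition indicated viability of MDA-kb2 AR-luc cells given compounds and R1881 for 16 h at 37C.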

The target of assay [20] is Androgen receptor (Homo sapiens) (UniProt P10275). The assay is described as follows: qHTS assay to identify small molecule antagonists of the androgen receptor (AR) signaling pathway using the MDA cell line (AID 743042; also: nearly all actives have a fitted effect of over 55% in size). In outline: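 MDA-kb2 cells (human breast carcinoma, stably carrying an MMTV-luciferase reporter responsive to AR and GR) were plated at 3,000 cells/well and preincubated 5 hr at 37C, then given compound plus R1881 agonist for 16 h. ONE-Glo luminescence was read.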
Androgen receptor (Homo sapiens), sequence (P10275 whole entry, looked up): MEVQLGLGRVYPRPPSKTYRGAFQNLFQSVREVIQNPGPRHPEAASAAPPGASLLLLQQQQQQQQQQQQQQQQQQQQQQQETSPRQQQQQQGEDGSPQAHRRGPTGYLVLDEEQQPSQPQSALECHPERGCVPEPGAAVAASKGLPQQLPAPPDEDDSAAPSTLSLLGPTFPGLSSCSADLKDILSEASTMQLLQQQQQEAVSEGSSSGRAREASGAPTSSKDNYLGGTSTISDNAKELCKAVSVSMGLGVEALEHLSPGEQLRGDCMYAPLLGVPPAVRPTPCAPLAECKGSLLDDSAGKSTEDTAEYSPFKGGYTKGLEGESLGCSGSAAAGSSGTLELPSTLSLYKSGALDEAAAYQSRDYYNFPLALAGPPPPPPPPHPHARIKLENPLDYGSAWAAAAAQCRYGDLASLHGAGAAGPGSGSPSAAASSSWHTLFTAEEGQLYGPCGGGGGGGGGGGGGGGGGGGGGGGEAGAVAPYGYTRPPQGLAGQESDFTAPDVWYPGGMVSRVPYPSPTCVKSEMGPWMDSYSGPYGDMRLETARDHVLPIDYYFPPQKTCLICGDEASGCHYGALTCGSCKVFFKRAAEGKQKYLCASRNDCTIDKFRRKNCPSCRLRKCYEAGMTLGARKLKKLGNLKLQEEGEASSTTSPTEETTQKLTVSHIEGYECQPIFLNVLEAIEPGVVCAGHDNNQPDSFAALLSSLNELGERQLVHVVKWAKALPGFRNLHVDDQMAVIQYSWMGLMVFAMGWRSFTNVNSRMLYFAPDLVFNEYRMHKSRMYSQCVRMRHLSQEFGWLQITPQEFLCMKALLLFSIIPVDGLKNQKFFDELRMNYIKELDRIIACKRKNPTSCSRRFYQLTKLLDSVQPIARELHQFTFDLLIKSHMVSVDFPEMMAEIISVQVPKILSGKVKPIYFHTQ

Glucocorticoid receptor (Homo sapiens), sequence (P04150 whole entry, looked up): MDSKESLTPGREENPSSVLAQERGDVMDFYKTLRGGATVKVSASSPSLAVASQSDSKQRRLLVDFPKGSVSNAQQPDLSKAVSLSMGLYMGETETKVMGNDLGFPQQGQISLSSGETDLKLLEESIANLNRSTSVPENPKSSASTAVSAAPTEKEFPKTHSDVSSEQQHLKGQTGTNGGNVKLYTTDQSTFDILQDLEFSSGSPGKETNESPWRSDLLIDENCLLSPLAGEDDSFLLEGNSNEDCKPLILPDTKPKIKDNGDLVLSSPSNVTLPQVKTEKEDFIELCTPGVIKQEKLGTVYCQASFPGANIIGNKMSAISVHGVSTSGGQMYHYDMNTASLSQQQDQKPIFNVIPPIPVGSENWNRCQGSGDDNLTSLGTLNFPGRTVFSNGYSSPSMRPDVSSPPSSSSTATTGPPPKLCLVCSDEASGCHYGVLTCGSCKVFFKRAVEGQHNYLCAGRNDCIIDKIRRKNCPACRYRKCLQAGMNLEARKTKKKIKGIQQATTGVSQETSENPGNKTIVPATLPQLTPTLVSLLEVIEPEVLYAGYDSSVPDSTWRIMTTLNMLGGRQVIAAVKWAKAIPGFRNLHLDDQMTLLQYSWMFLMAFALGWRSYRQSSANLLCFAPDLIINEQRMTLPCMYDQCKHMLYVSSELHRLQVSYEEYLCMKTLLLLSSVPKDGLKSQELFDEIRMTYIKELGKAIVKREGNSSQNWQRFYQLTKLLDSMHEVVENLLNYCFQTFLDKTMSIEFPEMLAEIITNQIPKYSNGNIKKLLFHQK

`CC(C)NCC(O)COc1ccc(COCCOC(C)C)cc1` (stereo not drawn): the molecule was classed as inactive in [1], in assay [2], in assay [3], in assay [4], in [5] and in [6]. Also, the molecule was called inactive in [7], in [8], in assay [10], in [11], in assay [17] and in [18]. The Potency entry in assay [9], in [12], in [13], in [15], in assay [16] and in assay [19] was “inactive” each time. For the same molecule, in [20], the Potency entry is “inactive”. For the same molecule, the Potency result in [14] is “inactive and 26.6 µM (active)”.
With `O=C1c2ccccc2C(=O)c2cc(S(=O)(=O)O)ccc21`, the result in assay [1], in [2], in assay [3], in assay [4], in assay [5] and in assay [6] was inactive. Also, the molecule was classed as inactive in [7], in assay [8], in assay [10] and in assay [11]. Besides, the Potency entry in [9], in [12], in assay [14], in assay [15] and in assay [19] was “inactive” each time.
Regarding `CC(C)(C)NC(N)=O`, the molecule was classed as inactive in assay [1], in assay [2], in assay [3], in [4], in assay [5] and in [6]. Also, the molecule was called inactive in [7], in [8], in [10], in assay [11] and in assay [18]. The Potency entry in [9], in [12], in [13], in [14], in [15] and in assay [16] was “inactive” in each case. Besides, the Potency entry in assay [19] and in assay [20] was “inactive” each time.
Regarding `C=C(C)C(=O)OCCNC(C)(C)C`, the call in assay [1], in assay [2], in assay [3], in [4], in assay [5] and in assay [6] was inactive. For the same molecule, the molecule was classed as inactive in assay [7], in [8], in [10] and in assay [11]. Further, the Potency result in assay [9], in assay [12], in assay [14], in assay [15] and in assay [19] was “inactive” throughout.
Regarding `C=CCCCCCCCCCCCC`, the molecule was classed as inactive in assay [1], in assay [2], in assay [3], in [4], in assay [5] and in assay [6]. The call in [7], in [8], in assay [10] and in assay [18] was inactive. Further, the Potency entry in assay [9], in assay [12], in assay [13], in assay [14], in assay [15] and in assay [16] was “inactive” in each case. The Potency result in assay [20] is “inactive”.
For `CCCC(=O)C(C)=O`, the outcome in assay [1], in [2], in [3], in [4], in assay [5] and in assay [6] was inactive. Also, the molecule was called inactive in [7], in assay [8], in assay [10] and in assay [11]. The Potency result in assay [9], in assay [12], in [13], in assay [14] and in assay [15] was “inactive” throughout.
For `C[C@H](CCC(=O)O)[C@H]1CC[C@H]2[C@@H]3C(=O)C[C@@H]4CC(=O)CC[C@]4(C)[C@H]3CC(=O)[C@]12C`, the call in [1], in assay [2], in assay [3], in assay [4], in assay [5] and in assay [6] was inactive. The outcome in [7], in [8], in [10] and in assay [11] was inactive. For the same molecule, the Potency entry in assay [9], in assay [12], in [13] and in assay [15] was “inactive” in each case.
`C=COCCOCCOCCOC=C`: the outcome in [1], in assay [2], in assay [3], in assay [4], in [5] and in assay [6] was inactive. Further, the result in assay [7], in assay [8], in assay [10], in [11], in assay [17] and in assay [18] was inactive. Further, the Potency result in [9], in assay [12], in assay [13], in [15], in [16] and in assay [20] was “inactive” each time.

These data come from PubChem BioAssay (Tox21).
